Source: PubChem
In the library only some 3.4% were active in any assay of this set; here they are far more common.
TEAD-YAP inh – TEAD-YAP interaction inhibition, primary screen, TEAD-YAP interaction inhibitor project, luminescence, HEK-TIYL cells | inhibition, % at 9.12 µM | TEAD-Gal4/YAP UAS-luciferase luminescence | 640,000 compounds, 1.4% hits; in the data active means inhibition above about 32%
MITF inh – MITF inhibitors, primary screen, biochemical, AlphaScreen, human | 650,000 compounds, 0.91% hits | inhibition, % at 2.6 µM | AlphaScreen MITF homodimerization, bead proximity signal | Microphthalmia-associated transcription factor (Homo sapiens), O75030 | AID 1259374, 2018; in the data active means inhibition above about 50%
GPR151 activ – activators of human GPR151, primary screen, cell-based, PathHunter beta-arrestin, luminescence; AID 1508602, 2020; PathHunter beta-arrestin GPR151 cells; activation, % at 11.2 µM; 650,000 compounds, 1% hits; in the data active means activation above about 4.9%
FBW7 act – FBW7 E3 ligase activators, primary screen, biochemical, AlphaScreen, human; F-box/WD repeat-containing protein 7 (Homo sapiens), Q969H0; 650,000 compounds, 0.13% hits; normalized activity (activation), % at 26.1 µM; AlphaScreen FBW7–phospho-cyclin E peptide binding, activator screen; in the data active means normalized activity above about 1.9%;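 further: purified mutant Fbw7 with reduced substrate affinity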
GPR151 conf act – GPR151 activators, triplicate retest, confirmation, cell-based, PathHunter beta-arrestin, luminescence | shares compounds with GPR151 activ | GPR151 PathHunter beta-arrestin cells, 90 min; % of EA-reagent control over plate median | activation, % at 11.2 µM | 6,700 tested, under 10 active | AID 1508609, 2020;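 active means mean percent activation across replicates above the confirmation screen cutoff of 4.91%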
GPR119 ag – GPR119 activators in beta-arrestin cells, counter-screen for GPR151 activator project, cell-based, PathHunter beta-arrestin, luminescence, triplicate | shares compounds with GPR151 activ | 90 min; 0 = compound-well median, 100 = enzyme-acceptor control | activation, % at 11.2 µM | 6,700 compounds, 0.3% hits | AID 1508611, 2020;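 active means mean percent activation in the counterscreen above 29.09%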;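 further: counterscreen on off-target GPR119 to flag nonselective hits from the GPR151 activator screen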
Hits are given with their value; i = inactive; nt = no result given; ! = a repeat was not active.

SMILES	TEAD-YAP inh	MITF inh	GPR151 activ	FBW7 act	GPR151 conf act	GPR119 ag
O=C(NCC1CCC2(CCN(Cc3cc4ccccc4s3)CC2)O1)c1cccnc1 (configuration not stated)	i	i	i	i	nt	nt
CC(=O)Nc1ccc2oc(-c3ccncc3)nc2c1	i	i	5.1	i	i	i
COc1ccc(-c2cc(C(F)(F)F)n3nc(C(=O)Nc4ccccc4C(F)(F)F)c(Cl)c3n2)cc1OC	i	i	6.0	i	i	i
C=CCc1ccc(OCCCNC(C)CC)c(OC)c1 (configuration not stated)	i	i	i	i	nt	nt
Cc1cccc(NC(=O)CCc2ccccc2)c1	i	i	7.8	i	i	i
COC(=O)c1cnn2c1NCN(Cc1ccc(F)cc1)C2	i	i	i	i	nt	nt
Cc1c(Cl)cccc1Nc1ccccc1C(=O)O	i	i	7.5!	i	i	i
O=C(Cn1cnc2ccccc2c1=O)NCCC(=O)N1CCN(Cc2ccc3c(c2)OCO3)CC1	i	i	5.4	i	i	i
NC(=O)c1ccc(-c2nc(Nc3ccccc3)c3ncn(-c4ccccc4)c3n2)cc1	i	i	i	i	nt	nt
O=C(O)CN(CCN(CC(=O)O)CC(=O)O)CC(=O)O	i	i	i	i	nt	nt
S=c1[nH]nc(-c2ccccc2)n1-c1ccccc1	i	i	i	i	nt	nt
COC(=O)c1ccc(NC(=O)CCS(=O)(=O)c2ccc(OC)cc2)cc1	i	i	5.0	i	i	i
CC1(C)CC(=O)c2c(nn(-c3ccccc3)c2-c2ccc(O)cc2)C1	i	i	i	i	nt	nt
Cn1c(Cn2nnc(-c3ccccc3)n2)nnc1SCC(=O)Nc1ccccc1Cl	i	i	7.6	i	i	i
O=C1CCC(c2sc(Cl)c(Cl)c2Cl)=NN1c1ccccc1	i	i	12	i	i	i
Cc1ccc2c(c1)cc(CN(Cc1ccco1)S(=O)(=O)c1ccccc1)c1nnnn12	i	i	6.7	i	i	i
COc1ccc(CCNC(=O)c2cc(Cl)ccc2[N+](=O)[O-])cc1	i	i	5.1	i	i	i
CCOc1ccc(/C=C/C(=O)Nc2ncc(Cc3ccc(C)cc3)s2)cc1	i	i	i	i	nt	nt
CC(C)NC(=O)Cn1c(SCC(=O)N2CCCCC2)nc2ccccc21	i	i	i	i	nt	nt
Cc1cccc(-n2ncc3c(N(CC(C)C)CC(C)C)ncnc32)c1	i	i	i	i	nt	nt
CCCNC(=O)c1cnc(-c2ccccc2)s1	i	i	i	i	nt	nt
Cc1cc(C)cc(NS(=O)(=O)N2CCOCC2)c1	i	i	i	i	nt	nt
c1ccc(COC2CCCN(Cc3nc(-c4ccc5c(c4)OCO5)no3)C2)nc1 (configuration not stated)	i	i	16	i	i	i
COc1cccc(NC(=O)CN(C2=NC3CS(=O)(=O)CC3S2)c2ccccc2F)c1 (configuration not stated)	i	i	5.0	i	i	i
COC(=O)c1ccc(OC(=O)C2CC(=O)N(c3ccc(C)cc3C)C2)cc1 (configuration not stated)	i	i	5.0	i	i	i
Cc1cccn2c(CNC3CCCc4ccccc43)c(C(=O)N3CCOCC3)nc12 (configuration not stated)	i	i	i	i	nt	nt
CC(C)(C)NC(=O)C(c1ccccn1)N(Cc1ccccc1)C(=O)c1csnn1 (configuration not stated)	i	i	4.9	i	i	i
